In the experiment the test system is MCF10A. Briefly: perturbation Mahalanobis distance of morphological profile vs DMSO controls (Mahalanobis distance (SD units)); higher = stronger morphological change, active = 7 or more. To be noted: 72 h. Here is the method:
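MCF10A cells were seeded onto drugs dispensed acoustically into 384-well plates, using one dose per drug chosen from its human peak plasma concentration, and incubated for 72 h at 37 °C. Cells were stained for DNA, tubulin and mitochondria and imaged; 78 CellProfiler features were extracted, plate-normalised and compared with DMSO wells.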

The mark [1] stands for this setting: screen batch: Batch1_Mahalanobis_Distance.
The mark [2] stands for this setting: screen batch: Batch2_Mahalanobis_Distance.

The record followed here is the supplement of paper PMC6853941.

Each structure is given as a SMILES string. Unmarked numbers belong to inactive results.

With `Cc1ccc(Nc2nccc(N(C)c3ccc4c(C)n(C)nc4c3)n2)cc1S(N)(=O)=O` [Pazopanib] (132.6 µM), the “perturbation Mahalanobis distance” value is 3.25 under setting [1] and 2.85 under setting [2].

In the case of `COc1ccc2c3c1O[C@H]1C[C@@H](O)C=C[C@@]31CCN(C)C2` [Galantamine] (20 µM), the “perturbation Mahalanobis distance” value reads like this: under setting [1], 2.14; under setting [2], 2.43.

For the molecule `CC[N+](C)(CC)CCOC(=O)C(O)(c1ccccc1)C1CCCCC1` (stereo not given) [Oxyphenonium Bromide] (0.07 µM), the “perturbation Mahalanobis distance” value is, setting by setting: under setting [1], 2.2; under setting [2], 2.44.

For the molecule `NN1CCOC1=O` [3-Amino-2-Oxazolidinone] (49 µM), the “perturbation Mahalanobis distance” value is, setting by setting: under setting [1], 2.59; under setting [2], 2.76.

As for `CN(C)CCCN1c2ccccc2CCc2ccccc21` [Imipramine] (6.2 µM), the “perturbation Mahalanobis distance” value under setting [1] was 6.2 and the “perturbation Mahalanobis distance” value under setting [2] is 4.52.

With `O=C1C(=O)c2ccccc2C(O)=C1C1CCC(c2ccc(Cl)cc2)CC1` (stereo not given) [Atovaquone] (37.9 µM), the “perturbation Mahalanobis distance” value by setting is: under setting [1], 3.34; under setting [2], 1.78.

As for `CO[C@@H]1[C@@H](OC(N)=O)[C@@H](O)[C@H](Oc2ccc3c(=O)c(NC(=O)c4ccc(O)c(CC=C(C)C)c4)c(O)oc3c2C)OC1(C)C` [Novobiocin] (90.8 µM), the “perturbation Mahalanobis distance” value is 5.81 under setting [1] and 6.6 under setting [2].

`Nc1nnc(-c2cccc(Cl)c2Cl)c(N)n1` [Lamotrigine] (54.6 µM): the “perturbation Mahalanobis distance” value by setting is: under setting [1], 2.15; under setting [2], 2.9.

Consider `COCCCOc1cc(C[C@@H](C[C@H](N)[C@@H](O)C[C@H](C(=O)NCC(C)(C)C(N)=O)C(C)C)C(C)C)ccc1OC` [Aliskiren] (2.5 µM), for which the “perturbation Mahalanobis distance” value is, setting by setting: under setting [1], 2.96; under setting [2], 2.64.

In the case of `N=C(N)c1ccc(OCCCCCOc2ccc(C(=N)N)cc2)cc1` [Pentamidine] (7.4 µM), the “perturbation Mahalanobis distance” value under setting [1] was 7.67 (active) and the “perturbation Mahalanobis distance” value under setting [2] was 9.96 (active).

On to `CC(=O)Nc1nnc(S(N)(=O)=O)s1` [Acetazolamide] (90 µM), for which the “perturbation Mahalanobis distance” value is 3.52 under setting [1] and 2.44 under setting [2].

For `CC(C)C1CCC(C(=O)N[C@H](Cc2ccccc2)C(=O)O)CC1` (stereo not given in full) [Nateglinide] (66.1 µM), the “perturbation Mahalanobis distance” value under setting [1] was 2.59 and the “perturbation Mahalanobis distance” value under setting [2] was 3.16.

For `OCC(O)COc1ccc(Cl)cc1` (stereo not given) [Chlorphenesin] (83.9 µM), the “perturbation Mahalanobis distance” value was 2.63 under setting [1] and 4 under setting [2].

On to `CC(C)NCC(O)COc1ccc(CC(N)=O)cc1` (stereo not given) [Atenolol] (18.8 µM), for which the “perturbation Mahalanobis distance” value reads like this: under setting [1], 2.37; under setting [2], 2.25.

For `O=C(O)c1cnccn1` [Pyrazinoic Acid] (604.4 µM), the “perturbation Mahalanobis distance” value is, setting by setting: under setting [1], 2.79; under setting [2], 2.79.

`CCCc1nc(C(C)(C)O)c(C(=O)OCc2oc(=O)oc2C)n1Cc1ccc(-c2ccccc2-c2nn[nH]n2)cc1` [Olmesartan Medoxomil] (8.1 µM): the “perturbation Mahalanobis distance” value is 2.22 under setting [1] and 1.74 under setting [2].

For `NC(=O)N[C@@H](CCC(=O)O)C(=O)O` [Carglumic Acid] (68.4 µM), the “perturbation Mahalanobis distance” value is, setting by setting: under setting [1], 2.14; under setting [2], 2.6.

With `CN1C[C@H]2c3ccccc3Oc3ccc(Cl)cc3[C@@H]2C1` [Asenapine] (0.07 µM), the “perturbation Mahalanobis distance” value by setting is: under setting [1], 2.56; under setting [2], 2.47.

For `CN(C)CCCN1c2ccccc2Sc2ccc(C(F)(F)F)cc21` [Triflupromazine] (1.4 µM), the “perturbation Mahalanobis distance” value was 4.75 under setting [1] and 4.32 under setting [2].

As to `CC(=O)S[C@@H]1CC2=CC(=O)CC[C@]2(C)[C@H]2CC[C@@]3(C)[C@@H](CC[C@@]34CCC(=O)O4)[C@H]12` [Spironolactone] (3 µM), the “perturbation Mahalanobis distance” value was 3.75 under setting [1] and 5.83 under setting [2].

Consider `CNC[C@H](O)c1ccc(O)c(O)c1` [Epinephrine] (27.3 µM), for which the “perturbation Mahalanobis distance” value reads like this: under setting [1], 2.67; under setting [2], 2.89.

In the case of `COc1ccccc1Oc1c(NS(=O)(=O)c2ccc(C(C)(C)C)cc2)nc(-c2ncccn2)nc1OCCO` [Bosentan] (33.6 µM), the “perturbation Mahalanobis distance” value is 3.04 under setting [1] and 5.42 under setting [2].

For `CCCCCCCN(CC)CCCC(O)c1ccc(NS(C)(=O)=O)cc1` (stereo not given) [Ibutilide] (0.08 µM), the “perturbation Mahalanobis distance” value is 2.16 under setting [1] and 2.06 under setting [2].

Regarding `CC(=O)O.C[C@H](N)C(=O)O.NCCCC[C@H](N)C(=O)O.N[C@@H](CCC(=O)O)C(=O)O.N[C@@H](Cc1ccc(O)cc1)C(=O)O` [Glatiramer Acetate] (50 µM), the “perturbation Mahalanobis distance” value is 2.19 under setting [1] and 2.3 under setting [2].

Take `O=C1C(CCS(=O)c2ccccc2)C(=O)N(c2ccccc2)N1c1ccccc1` (racemic) [(+/-)-Sulfinpyrazone] (41.84 µM): the “perturbation Mahalanobis distance” value by setting is: under setting [1], 3.46; under setting [2], 2.61.
